Measurements: PubChem BioAssay

assay: probe aWnt5a binding to arrayed compounds – biochemical, biotinylated probe, 635/667 nm fluorescence, primary screen (AID 1113); conditions: small-molecule microarray, higher = more signal;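 note: score merges 667 nm fluorescence intensity with signal-to-noise per printed feature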

| Compound | composite z-score |
| --- | --- |
| CC(C)(C)OC(=O)CC[C@]1(C(=O)N2CCOCC2)N=C(c2ccc(OCCCO)cc2)O[C@H]1c1ccccc1CN=[N+]=[N-] | -0.0221 |
| CC(c1ccccc1)C(O)C1C=CC2C(=O)N(c3ccccc3)C(=O)C2N1Nc1ccc(C#N)cc1 (stereo not given) | 0.216 |
| COc1ccc(CCNC(=O)[C@@]2(Sc3ccc(C)cc3)CC(=O)N(Cc3cc(C(F)(F)F)cc(C(F)(F)F)c3)[C@@H]2c2ccc(CO)cc2)cc1 | -0.124 |
| CCOC(=O)C[C@H]1[C@H](OC(=O)c2cc3ccccc3oc2=O)[C@@H](NC(=O)C2CCCCC2)c2cc(OCCCO)ccc2N1C(=O)Cc1ccc(OC)cc1 | 0.0633 |
| CC1CC/C=C\[C@H]2OC34C=CCN(CCN5CCOCC5)C(=O)[C@H]3N(CCCCCCO)C(=O)[C@@H]4C2C(=O)O1 (stereo not given in full) | -0.232 |
| CCOC(=O)C1=CC[C@@H](c2ccc(F)cc2)N(S(=O)(=O)c2ccc(C)cc2)[C@H]1c1ccc([N+](=O)[O-])cc1 | 0.0323 |
| COC(=O)[C@@]1(Cc2ccc(OC)cc2)[C@@H]2[C@@H](CC(=O)[C@H]2CC(=O)C(=O)N2CCCC2)CN1C(=O)c1ccccc1 | 1.31 |
| C=CCNC(=O)[C@H]1[C@@H]2C(=O)O[C@@H](c3ccccc3)[C@@H](c3ccccc3)N2[C@@H](c2ccc(O)cc2)[C@]12C(=O)Nc1ccc(C#CC3=CCCCC3)cc12 | 0.163 |
| COC(=O)Cn1c(C(=O)N(C)C)cc2c1C[C@H]1CN(C(=O)c3ccccc3)[C@@](Cc3ccc(OC)cc3)(C(=O)OC)[C@@H]21 | 0.409 |
| O=C1O[C@@H](c2ccccc2)[C@@H](c2ccccc2)N2[C@@H](c3ccc(O)cc3)[C@]3(C(=O)Nc4ccc(C#CC5=CCCCC5)cc43)[C@@H](C(=O)N3CCCCCCC3)[C@H]12 | 0.654 |
| CC(C)C[C@H]1NC(=O)[C@@]23C(=O)N[C@@H](Cc4ccccc4)C2[C@H](C)[C@@]2(C)O[C@H]2C3/C=C/C/C=C\CNC(=O)[C@@H]2CCCN2C1=O (stereo not given in full) | -0.0704 |
| C#CCN(C/C=C/c1ccccc1)[C@H](CO[Si](C)(C)C(C)(C)C)c1ccccc1 | -0.0403 |
| COC(=O)C1(CC(C)C)C=C2C(=C(C(C)C)C(=O)C2C)CN1 (stereo not given) | -0.0403 |
| CC=CC(O)C1C=CC2C(=O)N(C)C(=O)C2N1NC(=O)OC(C)(C)C (stereo not given) | -0.101 |
| COc1cc2c(cc1O)C(C1CC1)N(Cc1ccc([N+](=O)[O-])o1)CC2 (stereo not given) | -0.0924 |
| CC(C)C[C@H]1NC(=O)[C@@H](C)NC(=O)[C@@]23C(=O)N[C@@H](Cc4ccccc4)C2[C@H](C)[C@@]2(C)O[C@H]2C3/C=C/C/C=C\CNC1=O (stereo not given in full) | -0.175 |
| COCCOC(=O)N1C(=O)[C@@]2(c3cc(C#Cc4ccc(OC)cc4)ccc31)[C@H](C(=O)N1CCCCCCC1)[C@H]1C(=O)O[C@H](c3ccccc3)[C@H](c3ccccc3)N1[C@@H]2c1ccccc1OCCO | 1.16 |
| CCCCN1CC=CC23O[C@@H]4C=CCOC(=O)[C@@H]4[C@H]2C(=O)N(C(CO)C(C)C)[C@@H]3C1=O (stereo not given in full) | -0.173 |

| Compound | composite z-score |
| --- | --- |
| C[C@H]1NC(=O)C([C@@H](C)OCc2ccccc2)NC(=O)[C@@]23C(=O)N[C@@H](Cc4ccccc4)C2[C@H](C)[C@@]2(C)O[C@H]2C3/C=C/C/C=C\CNC1=O (stereo not given in full) | -0.213 |
| C=CCC(OC(C)=O)[C@@H]1[C@@H](N(Cc2cc3ccccc3o2)C(=O)c2cccc3ccccc23)c2cc(OCCCO)ccc2N1C(=O)c1ccc2ccccc2c1 (stereo not given in full) | 0.0047 |
| NC(=O)NCC#Cc1ccc2c(c1)[C@]1(C(=O)N2)[C@H](C(=O)N2CCCCCCC2)[C@H]2C(=O)O[C@H](c3ccccc3)[C@H](c3ccccc3)N2[C@@H]1c1ccc(O)cc1 | 0.754 |
| [N-]=[N+]=NCc1ccccc1[C@H]1OC(c2ccc(OCCCO)cc2)=N[C@@]1(Cc1ccccc1)C(=O)N1CCOCC1 | 0.186 |
| CC(C)=CCN(C(=O)C#Cc1ccccc1)[C@H](CO)c1ccccc1 | -0.0346 |
| CCCC=C(CCC)[C@@H](NC(=O)c1ccco1)c1ccc(C(=O)OC)cc1 | 0.117 |
| CN(C)CCCCNC(=O)[C@H]1C[C@H]2C(=O)NCC(=O)N2[C@H]1c1cccc(OCCO)c1 | -0.0685 |
| N#Cc1ccc(C(O)C2C=CC3C(=O)NC(=O)C3N2Nc2ccccn2)cc1 (stereo not given) | -0.178 |
| C=CCC(OC(C)=O)[C@@H]1[C@@H](N(Cc2ccc(-c3cccc(C(F)(F)F)c3)o2)C(=O)Cc2ccc(F)cc2)c2cc(OCCCO)ccc2N1C(=O)c1ccc2ccccc2c1 (stereo not given in full) | -0.0548 |
| COCCOC(=O)N1C(=O)[C@@]2(c3cc(C#CC4(O)CCCCCC4)ccc31)[C@H](c1ccc(OCCO)cc1)N1[C@H](c3ccccc3)[C@H](c3ccccc3)OC(=O)[C@H]1[C@@H]2C(=O)N1CCCCCCC1 | 0.716 |
| CO[C@H]1O[C@H](CO)[C@@H](OC(=O)Nc2ccc(C(F)(F)F)cc2)[C@H](OC(=O)Nc2ccccc2-c2ccccc2)[C@@H]1OC(=O)Nc1ccccc1-c1ccccc1 | 0.0181 |
| COCCOC(=O)N1C(=O)[C@@]2(c3cc(C#CCC(C(=O)OC)C(=O)OC)ccc31)[C@H](C(N)=O)[C@H]1C(=O)O[C@H](c3ccccc3)[C@H](c3ccccc3)N1[C@@H]2c1ccc(OCCO)cc1 | -0.0161 |
| CCCCNC(=O)c1ccc(C#C[Si](C)(C)C)c(OC(C)=O)c1 | -0.191 |
| COCCOC(=O)N1C(=O)[C@@]2(c3cc(C#Cc4ccc(OC)cc4)ccc31)[C@H](C(=O)Nc1nc3ccccc3s1)[C@H]1C(=O)O[C@H](c3ccccc3)[C@H](c3ccccc3)N1[C@@H]2c1ccccc1OCCO | -0.299 |
| COC(=O)[C@@]1(Cc2ccc(F)cc2)[C@H]2c3cc(C(=O)N4CCCC4)n(CCO)c3C[C@H]2CN1C(=O)c1ccccc1 | 0.229 |
| CCC[C@@H]1C=C(C(=O)OCC)[C@H](c2ccccc2)N1S(=O)(=O)c1ccc(C)cc1 | 0.145 |
| COCCOC(=O)N1C(=O)[C@@]2(c3ccccc31)[C@H](C(N)=O)[C@H]1C(=O)O[C@H](c3ccccc3)[C@H](c3ccccc3)N1[C@@H]2c1ccc(OCCO)cc1 | -0.063 |
